Laboratory results reported in PubChem BioAssay AID1224917.
Active and inactive are the calls of the source. The rule behind the calls is not given here.

Target: Proto-oncogene tyrosine-protein kinase Src (Homo sapiens) (UniProt P12931)
Test: SRC kinase inhibition relative to ABL, profiling panel, biochemical, recombinant kinase panel (AID 1224917)
Settings: 33P substrate incorporation, hits give high values

Sequence of Proto-oncogene tyrosine-protein kinase Src (Homo sapiens) (P12931 whole entry, looked up): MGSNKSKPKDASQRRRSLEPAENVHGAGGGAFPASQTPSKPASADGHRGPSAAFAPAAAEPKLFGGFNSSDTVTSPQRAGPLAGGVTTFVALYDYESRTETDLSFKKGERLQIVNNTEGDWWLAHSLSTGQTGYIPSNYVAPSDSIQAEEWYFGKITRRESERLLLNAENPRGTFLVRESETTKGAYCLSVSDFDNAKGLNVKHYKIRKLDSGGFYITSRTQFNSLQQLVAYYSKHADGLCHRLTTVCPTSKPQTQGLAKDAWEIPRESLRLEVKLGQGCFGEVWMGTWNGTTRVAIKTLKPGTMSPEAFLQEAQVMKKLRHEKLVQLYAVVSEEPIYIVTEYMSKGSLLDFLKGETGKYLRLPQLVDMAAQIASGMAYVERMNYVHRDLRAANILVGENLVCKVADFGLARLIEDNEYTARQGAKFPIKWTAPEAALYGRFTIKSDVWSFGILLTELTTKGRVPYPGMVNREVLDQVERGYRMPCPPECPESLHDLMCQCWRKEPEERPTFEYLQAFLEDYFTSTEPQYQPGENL

In the case of COc1cc(-c2nn(CCN3CCC(N(C)C)CC3)c3ncnc(N)c23)ccc1NC(=O)OC(C)(C)C, the selectivity fold (ABL/SRC IC50) is reported as > 950 (active).
